AmpC detergent: blocks E. coli AmpC beta-lactamase in detergent assay; P00811; 0.041% of 370,000 active; Potency, µM (series often up to 114 µM), without a hit: at the top dose activity change, negative = inhibition, actives largely listed as inhibitors; AmpC hydrolysis of nitrocefin, absorbance 480 nm, 0.01% Triton;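 also: 0% = no-compound wells and -100% = no-enzyme wells; nearly all actives have a fitted effect of over 25% in size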
Target sequence (P00811 whole entry, looked up): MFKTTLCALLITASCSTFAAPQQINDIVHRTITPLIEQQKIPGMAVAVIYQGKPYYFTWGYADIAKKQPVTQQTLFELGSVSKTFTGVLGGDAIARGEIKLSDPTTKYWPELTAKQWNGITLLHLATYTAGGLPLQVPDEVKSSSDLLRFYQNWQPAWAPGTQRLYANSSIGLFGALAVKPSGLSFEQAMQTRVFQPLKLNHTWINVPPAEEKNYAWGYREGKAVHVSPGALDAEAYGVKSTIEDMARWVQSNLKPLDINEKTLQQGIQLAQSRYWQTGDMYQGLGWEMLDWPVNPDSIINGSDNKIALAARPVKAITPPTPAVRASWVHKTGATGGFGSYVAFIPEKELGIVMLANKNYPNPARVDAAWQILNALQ
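AmpC (5.3 nM in the dispensed reagent) in 20 mM phosphate pH 7.0 with 0.01% (detergent screen) or 0.0001% Triton X-100 was preincubated with compounds for 15 min at room temperature. Nitrocefin was then added from an 800 uM solution, and hydrolysis was followed at 480 nm.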
AMA1-RON2 inh: inhibitors of Plasmodium falciparum AMA1-RON2 interaction. AlphaScreen AMA1-biotinylated RON2 peptide binding. Potency, µM (highest dose often 58.2 µM), inactives show at the highest dose activity change, negative = inhibition, usual class: inhibitors. 0.2% of 360,000 active;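 also: 0% = vehicle wells and -100% = peptide control; nearly all actives have a fitted effect of over 45% in size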
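AMA1 (3D7) with his tag at 25 nM final met compounds first, then biotinylated RON2 peptide at 25 nM; detection used donor plus acceptor beads, 10 µg/mL apiece, read by AlphaScreen after 30 min at room temperature.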
AmpC no deterg: AmpC beta-lactamase inhibition without detergent | AmpC nitrocefin hydrolysis, absorbance 480 nm, 0.0001% Triton | Potency, µM (titrated, usually from 57.1 µM), for the others: at the top dose activity change, negative = inhibition, usual class: inhibitors | 0.52% of 330,000 active | AID 485341;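 also: plate controls were no compound for no effect and no enzyme for full effect; nearly all actives have a fitted effect of over 20% in size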
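AmpC (5.3 nM in the dispensed reagent) in 20 mM phosphate pH 7.0 with 0.01% (detergent screen) or 0.0001% Triton X-100 was preincubated with compounds for 15 min at room temperature. Nitrocefin was then added from an 800 uM solution, and hydrolysis was followed at 480 nm.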
Marburg entry inh: Marburg virus entry inhibition | AID 540276 | 1.8% of 300,000 active | Potency, µM (series often up to 37.8 µM), inactives show at the highest dose activity change, negative = inhibition, usual class: inhibitors | Marburg virus pseudotyped entry inhibition, cell reporter; calls by dose curve; tested in HEK293 cells
Lassa entry inh: Lassa virus entry inhibition. Lassa virus pseudotype entry inhibition, cell reporter. Potency, µM (titrated, usually from 37.9 µM), for inactives: top-dose activity change, negative = inhibition, usual class: inhibitors. 1.2% of 300,000 active; calls by dose curve; tested in HEK293 cells; also: nearly all actives have a fitted effect of over 50% in size
* hit, by the source's call; ? = inconclusive; · = no result shown; [ ] = another dose, or the depositor's remark. Compounds with a hit are over-represented: about 2.3% of the library has one in this group of screens. Unless noted, calls follow the shape of the dose curve; as a rule, active = well fitted curve in the direction sought with a large enough effect; inconclusive = small, poorly fitted or top-dose-only effect, or another doubt; inactive = no such curve, though single readings can be large; an effect the other way counts as inactive or inconclusive. Unless noted, % is scaled to controls: 0 for no effect and ±100 for the full control effect; potency is read from the fitted curve at half-maximal effect.

SMILES | AmpC detergent | AMA1-RON2 inh | AmpC no deterg | Marburg entry inh | Lassa entry inh
Cc1cccc(NC(=O)CNC(=O)COc2ccc(-c3ccc(C#N)cc3)cc2)c1C | -3.2% | -9.6% | 28.2µM* | ? | 9.7%
CCOC(=O)N/N=C/c1c(C)nn(-c2cccc(C(F)(F)F)c2)c1Cl | -14.2% | 3.0%[2.32 µM] | 46.5% | ? | 7.08µM*
CN(C)c1ccc(/C=C/c2ccc3c4ccccc4ccc3[n+]2-c2ccccc2)cc1 | -13.3% | 11.2µM* | 71.1% | ? | 11.2µM*
O=C(NCC1CCCO1)c1cc2ccccc2cc1O (configuration not stated) | -5.9% | 13.3% | -16.3% | -7.0% | ?
CCC(=O)N1c2ccccc2CC1C(=O)NCc1cc(Br)ccc1OC (configuration not stated) | 8.4% | · | · | · | 9.8%[46.1 µM]
COc1ccc(S(=O)(=O)n2ccc(C(C)Oc3ccc(-c4ccccc4)c(F)c3)n2)cc1 (configuration not stated) | 2.8% | 0.0% | 0.398µM* | ? | ?
O=C(COC(=O)C12CC3CC(CC(C3)C1)C2)Nc1nc2c(F)c(F)c(F)cc2s1 | -0.8% | 2.4% | 10µM* | ? | 0.6%
Cc1cccc(-c2ccc3ncnc(N(C)Cc4ccco4)c3c2)c1 | -3.2% | · | -1.0% | · | ·
Cc1ccc(OCC(=O)Nc2ccc3nn(-c4ccc(C)cc4)nc3c2)cc1 | -0.2% | · | · | ? | ?
COc1cccc(N(CC(=O)NC2CC3CCC2C3)S(=O)(=O)c2ccccc2)c1 (configuration not stated) | -17.3% | -2.7% | 10.3% | ? | -1.3%
Cc1ccc(S(=O)(=O)/C=C/C#N)cc1 | · | · | · | ? | 2.31µM*
COc1ccc(N2CCN(CC(O)COC(c3ccc(F)cc3)c3ccc(F)cc3)CC2)cc1 (configuration not stated) | -2.5% | 28.2µM* | 62.9% | · | ·
Nc1nc2ccccc2n1CCOc1ccccc1Cl | -0.5% | -1.7% | 4.2% | 11.2µM* | -9.8%
COc1ccc(-n2c(=O)cc(N3CCCCCC3)[nH]c2=O)cc1 | -1.2% | -5.1% | -5.0% | -4.3% | 0.6%
O=[N+]([O-])c1ccc(O)c(C=NN2CCCCC2)c1 | · | 23.1% | · | · | ·
Cc1ccc(C2CC(=O)n3nc(-c4ccc(Cl)cc4)nc3S2)cc1 (configuration not stated) | 22.7% | · | · | 1.1%[46.1 µM] | 5.8%[46.1 µM]
CCOc1ccc(N(CC(=O)NC2CC3CCC2C3)S(=O)(=O)c2ccc(C)cc2)cc1 (configuration not stated) | 0.3% | 1.2% | 3.2% | · | ·
CC(C)=CCCC(C)=CCN1C(=O)[C@@]2(C[C@@H](C)C[C@@H](C)O2)c2ccccc21 | · | · | · | -6.8%[14.2 µM] | ·
CCN(Cc1ccccc1)C(=O)Cn1c(=O)n(-c2cccc(C)c2)c(=O)c2c1c1cc(C)ccc1n2C | 9.7% | · | · | · | 13.9%[46.1 µM]
Cc1ccc(C(C)C)c(OCc2ccc(C(=O)N/N=C/c3cccc(O)c3O)cc2)c1 | -9.8% | 40.8% | 8.91µM* | 7.31µM* | 11.6µM*
COc1ccc(C(=O)c2ccc(Cl)c([N+](=O)[O-])c2)cc1 | -4.0% | -12.0% | -10.1% | 5.8µM* | ?
O=C(Nc1cccc(S(=O)(=O)N2CCCC2)c1)c1cc(-c2ccccn2)nc2ccccc12 | -19.4% | 5.1% | -22.8% | 7.94µM* | ?
CC(C)c1ccc(/C=N/Nc2ccc(C(=O)O)cc2)cc1 | 1.1% | -3.1% | -43.3% | 1.46µM* | 0.651µM*
COc1ccc(C(=O)NCCSc2ccccn2)cc1 | ? | 2.1% | -17.7% | ? | 14.1µM*
O=C(CCNS(=O)(=O)c1ccc(Cl)cc1)N1CCCC1 | 2.6% | 12.5% | -6.7% | 24.6%[46.1 µM] | ?
SMILES | AmpC detergent | AMA1-RON2 inh | AmpC no deterg | Marburg entry inh | Lassa entry inh
O=P(Oc1ccccc1)(Oc1ccccc1)N1CCN(c2ccc(F)cc2)CC1 | 1.4% | -22.5% | 66.2% | 10µM* | ?
O=C(/C=C/c1ccc(N2CCC(c3ccccc3)=N2)cc1)c1ccccc1 | 6.7% | 5.7% | -25.2% | 2.5% | -9.3%
COc1ccc(NS(=O)(=O)c2ccc(N3CCOCC3)c(NC(=O)c3ccc(OC)cc3)c2)cc1 | -12.1% | -8.9% | 5.1% | ? | ?
Cc1ccc(-c2nc3cc(C(C)C)ccc3o2)cc1NC(=O)c1cc([N+](=O)[O-])ccc1N1CCOCC1 | 4.2% | · | · | ? | -0.7%[46.1 µM]
O=c1[nH]c(=O)n([C@H]2C[C@@H](O)[C@@H](CO)O2)cc1C=CBr | · | · | · | 19.8% | 0.0%
CC(=O)OC[C@H]1O[C@H](CCO/N=C(\C)CCC(=O)OC[C@H]2O[C@H](C#Cc3ccccc3)C=C[C@@H]2Oc2ccc(C)cc2)C=C[C@@H]1OC(C)=O | · | · | · | 21.3%[14.2 µM] | ·
CC(C)(C)OC(=O)N1CCC(c2c(C(=O)N3CCN(c4ccc(Cl)cc4)CC3)cnn2-c2ccc(F)cc2F)CC1 | 2.3% | · | · | · | ?
Cn1cc(S(=O)(=O)N2CCN(c3cccc(Cl)c3)CC2)c(=O)n(C)c1=O | 8.9% | -10.9% | 40.5% | -6.0%[46.1 µM] | -3.8%[46.1 µM]
COc1ccc(CNC(=O)COC(=O)c2cc(-c3ccco3)nc3ccccc23)cc1 | -4.8% | · | 10µM* | · | ·
CCOc1ccc(N(CC(=O)NC2CC3CCC2C3)S(=O)(=O)c2ccccc2)cc1 (configuration not stated) | -4.8% | 6.7% | 35.4% | ? | 10µM*
COc1ccc(Oc2c(Cl)cnn(-c3ccc(C)cc3)c2=O)cc1 | 4.9% | -1.2% | -17.7% | 10µM* | ?
C/C(=N/OCO/N=C(\C)c1ccccc1)c1ccccc1 | -2.0% | 11.8% | -18.4% | 3.55µM* | ?
COc1cc2c(c(OC)c1OC)C1(c3ccccc3)CCCCCC1[C@@H]2NC(=O)C(F)(F)F (some centres not stated) | · | · | · | -15.2%[14.2 µM] | ?
Cc1cc(OC(C)C(=O)N(Cc2ccco2)Cc2ccco2)cc(C)c1Cl (configuration not stated) | -2.1% | · | · | ? | 8.3%[46.1 µM]
CCOc1ccc(S(=O)(=O)c2c(C(=O)c3ccc(C)cc3)cnc3cc4c(cc23)OCCO4)cc1 | -6.6% | -1.8% | -6.3% | ? | -10.8%
Oc1ccc(C=NNC(=S)Nc2cccnc2)nc1 | · | -1.6% | · | ? | 10µM*
O=C1C=CC2C3C(=O)N(c4ccccc4)C(=O)C3C1N2Cc1ccccc1 (configuration not stated) | · | 4.3% | · | ? | 25.1µM*
Cc1ccccc1CNC(=O)CCC(=O)N1CCSc2ccccc21 | -0.3% | · | · | · | 1.9%[46.1 µM]
Fc1ccc(-c2nc(-c3cccs3)[nH]c2-c2ccc(F)cc2)cc1 | -2.2% | -16.9% | -50.9% | ? | ?
COC(=O)C(Cc1c[nH]c2ccccc12)NC(=O)c1cc(-c2ccc(OC)c(OC)c2)oc1C (configuration not stated) | ? | -1.8% | 93.5% | ? | 10µM*
Cc1ccc(C(=O)NNC(=O)c2cc3ccccc3cc2O)cc1 | -14.8% | 118.6% | 28.2µM* | 7.4% | -26.8%
Cc1cc(Cl)ccc1NNC(=O)c1cccs1 | -7.5% | 20µM* | -16.5% | 4.6% | -4.4%
COc1cc(OC)c(NC(=O)c2ccccc2F)cc1Cl | -1.3% | -1.0% | -21.0% | · | ·

Assay outcomes deposited in PubChem BioAssay by National Center for Advancing Translational Sciences (NCATS).
